Source: PubChem BioAssay (Broad Institute)
A1 inhib – A1 inhibition; MEF A1-2A-BIM cells, caspase-Glo luminescence, 3 h; percent of clofoctol signal, DMSO as zero; caspase activation, % (no concentration beside the values); 21,000 compounds, 0.51% hits; AID 2241;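 active means most replicate scores above 10, or exactly half above 10 with mean activity above 10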;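 further: effector caspase 3 and 7 activity cleaving a DEVD luciferin substrate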
BJeLR viability – compounds reducing viability of BJeLR cells | BJeLR fibroblasts viability, CellTiterGlo ATP luminescence, 48 h; HRASV12, hTERT and SV40 LT/ST transformed | viability loss activity score, % (concentration not given with the values) | 30,000 compounds, 0.64% hits; in the data active means viability loss activity score above about 50%;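 further: higher score means fewer live cells and less ATP luminescence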
Active calls of the source: *; / = not tested or not shown. Most compounds without a hit are left out; they make up all but 0.89% or so of the library.

SMILES	A1 inhib	BJeLR viability
O=C(NC1CCCC1)C1CCN(S(=O)(=O)c2ccc3nc(-c4ccccc4)[nH]c3c2)CC1	0.8	3.9
CC(O)(C(=O)Nc1ccc(S(=O)(=O)c2ccccc2)cc1)C(F)(F)F (centres undefined)	0.3	7.3
CC(=O)OC[C@]12[C@H](OC(C)=O)[C@H](OC(C)=O)[C@@H]3[C@@H](OC(C)=O)[C@@]14O[C@@]3(C)COC(=O)c1cnccc1CC[C@H](C)C(=O)O[C@@]4(C)[C@@H](O)[C@H](O)[C@@H]2OC(C)=O	0.4	35.0
COc1ccccc1C1CCN(C(=O)c2scc(S(=O)(=O)c3ccc(Cl)cc3)c2C)CC1	-1.7	2.5
C[C@H]1CC[C@@H]2[C@@H](C(=O)c3c(O)c([C@]4(O)CC[C@@H](O)[C@H]5O[C@H]54)c[nH]c3=O)[C@@H](C)C=C[C@H]2C1	3.2	53.8*
COc1ccccc1C1CCN(S(=O)(=O)c2ccc(-c3csc(C)n3)s2)CC1	0.1	5.2
CCc1ccc(-n2nc3ccc(NC(=O)c4ccccc4Br)cc3n2)cc1	2.2	8.1
O=C(NC1CCCCC1)N1c2ccccc2CCc2ccccc21	-0.4	-1.3
COCc1nnc(NC(=O)/C=C/c2ccc3c(c2)OCO3)s1	/	-6.3
CCOc1ccc(C(=O)Nc2cc(C)ccn2)cc1	-6.7	89.8*
O[C@@H]1[C@@H](O)C=C2CCN3Cc4cc5c(cc4[C@H]1C23)OCO5 (some centres undefined)	-0.6	24.1
Cc1nc(-c2ccc(S(=O)(=O)N3CCCc4ccccc43)s2)cs1	-0.1	56.1*
O=C(NCc1cccnc1)/C(=C\c1ccc(Br)cc1)S(=O)(=O)c1ccccc1	1.0	6.8
CC(=O)NCCOc1ccc(C2CCCCC2)cc1	-0.2	0.8
CCOc1ccc(C(=O)NCC(=O)n2nc(C)cc2C)cc1	-3.6	0.9
COc1ccc(N2Cc3cccc(C(=O)NCCc4cccc(C)c4)c3C2=O)cc1	/	-4.6
CCOC(=O)C1=CN(c2ccc(C)c(C)c2)C=C(C(=O)OCC)C1c1ccccc1F	0.4	-2.5
CC[C@]1(O)C[C@H]2CN(CCc3c([nH]c4ccccc34)[C@@](C(=O)OC)(c3cc4c(cc3OC)N(C=O)[C@H]3[C@@](O)(C(=O)OC)[C@H](OC(C)=O)[C@@]5(CC)C=CCN6CC[C@]43[C@@H]65)C2)C1	4.6	60.6*
CC(C)(C)C(=O)Nc1ccc2c(c1)C(=O)C(=O)c1ccccc1-2	-2.0	131.9*
CCCCNc1c(C(=O)OCC)c(C)nc2c1cnn2CC	-0.7	79.9*
CC(=O)Oc1ccc2c(=O)c(-c3ccccc3)c(C(F)(F)F)oc2c1	/	0.4
O=C(NCc1cccnc1)/C(=C\c1cccc(Oc2ccccc2)c1)S(=O)(=O)c1ccccc1	47.0*	96.1*
C=C1C(=O)O[C@H]2[C@H]1C[C@H](OC(=O)/C(C)=C\C)/C(C)=C\CC[C@@]1(C)O[C@@H]21	-1.6	21.0
COc1cc(OC)cc(-c2nc(N)c3c(C)c(-c4ccc(OC)c(OC)c4)sc3n2)c1	10.1*	0.9
Cc1[nH]c2ccccc2c1C(O)c1cccnc1 (centres undefined)	1.2	-2.0
SMILES	A1 inhib	BJeLR viability
C=C1C(=O)O[C@@H]2[C@H]3O[C@]3(C)CCC=C(C)CC[C@@H]12	-0.1	17.1
C=C1C(=O)O[C@@H]2C3O[C@]3(C)CC/C=C(/C)CC[C@@H]12 (some centres undefined)	-0.7	7.4
Cn1cnc([N+](=O)[O-])c1Sc1ncnc2nc[nH]c12	-0.6	87.6*
Cn1c(=O)c2cc(C(=O)NC3CCCCCC3)sc2c2ccc(Cl)cc21	/	-1.8
Cc1[nH]c2ccccc2c1C(c1ccccc1)N1CCN(C)CC1 (centres undefined)	65.7*	40.2
O=C(C1CC1)N1c2ccccc2CCc2ccccc21	2.0	54.1*
CCOC(=O)c1cc(CC)sc1NC(=S)Nc1ccccc1C(F)(F)F	1.7	0.7
Nc1ncnc2c1cnn2-c1ccccc1	-0.8	3.6
COc1ccc(-n2c(N)c(-c3nc4ccccc4s3)c3nc(C#N)c(C#N)nc32)cc1	-0.5	-1.5
O[C@H]1[C@H]2c3cc4c(cc3CN3CCC(=C[C@@H]1O)[C@H]23)OCO4	4.5	63.2*
CCCC(=O)Nc1nn2c(-c3ccc(OC)cc3)nnc2s1	/	10.5
C=C1C(C2(C)C=CC(=O)C(C)(C)C2CC(=O)OC)CC[C@@]2(C)[C@H](c3ccoc3)OC(=O)C3OC132 (some centres undefined)	0.1	91.1*
O=C(NC1CCN(Cc2ccccc2)CC1)[C@H](Cc1ccccc1)N1Cc2ccccc2C1=O	/	-2.0
CC(C)Cn1cc(C(=O)NCc2ccco2)c2c3ccccc3n(C)c2c1=O	/	-0.1
CCc1ccc2nc(N3CCC(C(=O)NCc4ccccc4)CC3)sc2c1	-1.7	3.9
CC1(C)C(=O)C=C[C@@]2(C)C1C=C[C@]1(C)C2CC[C@@]2(C)[C@H](c3ccoc3)OC(=O)C3OC321 (some centres undefined)	1.2	12.3
C=CCN1C(=O)/C(=C/c2c(Sc3ccccc3)nc3ccccn3c2=O)SC1=S	/	-0.8
O=C(OCc1ccc2nonc2c1)c1c2c(nc3ccccc13)CCCC2	-1.1	-3.0
CCOC(=O)c1c(C)nsc1Nc1cc(C)ccc1C	0.1	1.7
C=CCn1c(Sc2ncnc3c2cnn3-c2ccccc2)nnc1-c1ccncc1	1.3	68.8*
C=C1C(=O)O[C@H]2[C@H]1[C@@H](OC(=O)/C(C)=C/C)C(OC(C)=O)/C(C(=O)OC)=C\CC[C@@]1(C)O[C@H]21 (some centres undefined)	1.6	60.6*
CCC(C)CC(C)/C=C\C1OC2=C(C(=O)OC2(C)O)C(O)C1O (centres undefined)	7.7	104.0*
C=C1C(=O)O[C@H]2[C@H]1[C@@H](OC(=O)C(C)(O)CCl)C(OC(C)=O)/C(C(=O)OC)=C\CC[C@@]1(C)O[C@H]21 (some centres undefined)	2.9	50.2*
O=C(NCc1ccc(-c2cccs2)s1)c1c(Cl)cccc1Cl	0.4	1.8
Cc1ccc(Cl)cc1NC(=O)Cn1c(=O)n(CCc2c[nH]c3ccccc23)c(=O)c2cccnc21	/	-2.0
SMILES	A1 inhib	BJeLR viability
C=C1C(=O)O[C@H]2[C@H]1[C@@H](OC(=O)/C(C)=C\C)C(OC(C)=O)/C(C(=O)OC)=C\CC[C@@]1(C)O[C@H]21 (some centres undefined)	2.8	68.1*
CC(C)=CCNc1ncnc2nc[nH]c12	-0.2	-3.7
Cc1cccc(C)c1NC(=O)CCCSc1nnnn1-c1ccccc1	1.9	-1.2
CSc1ccc(-c2nc3ccc(C)cn3c2NC2CCCCC2)cc1	/	0.9
Cc1ccc(N(C)S(=O)(=O)c2cc(Br)cnc2N)cc1	-0.1	1.5
CCCn1nc(NC(=O)c2cccc(Cl)c2)c2cc3cc(C)ccc3nc21	12.2*	-6.7
COc1ccc2[nH]c3c(=O)n(Cc4ccc(C(=O)NC5CC5)cc4)c(=S)[nH]c3c2c1	-0.2	-4.5
Nc1cc(C(F)(F)F)ccc1Oc1ccc(C2CCCCC2)cc1	11.4*	4.6
CCCN(CCC)c1ncnc2c1cnn2-c1cccc(C)c1	/	-5.8
CCOC(=O)c1cc(-c2ccccc2)sc1NC(=O)CCN1CCN(CC)CC1	11.6*	50.7*
CCOc1ccc(C(NC(=O)c2ccco2)NC(=O)c2ccco2)cc1OC	1.1	-6.9
COC(=O)c1cc(NC(=O)c2cccc(Cl)c2)cc(C(=O)OC)c1	0.0	-2.3
